Screening data from PubChem BioAssay.
EPAC1 ag: qHTS for Agonist of cAMP-regulated guanine nucleotide exchange factor 3 (EPAC1): primary screen; Rap guanine nucleotide exchange factor 3 (Homo sapiens), O95398; AID 720707, 2013; EPAC1 agonist qHTS, biochemical assay; response scale: 100% = response to 6.5 mM cAMP; Potency, µM (titrated, usually from 154 µM), inactives show at the highest dose activation, hits mostly activators; 0.073% of 360,000 active; further: nearly all actives have a fitted effect of over 60% in size
Target sequence (O95398 whole entry, looked up): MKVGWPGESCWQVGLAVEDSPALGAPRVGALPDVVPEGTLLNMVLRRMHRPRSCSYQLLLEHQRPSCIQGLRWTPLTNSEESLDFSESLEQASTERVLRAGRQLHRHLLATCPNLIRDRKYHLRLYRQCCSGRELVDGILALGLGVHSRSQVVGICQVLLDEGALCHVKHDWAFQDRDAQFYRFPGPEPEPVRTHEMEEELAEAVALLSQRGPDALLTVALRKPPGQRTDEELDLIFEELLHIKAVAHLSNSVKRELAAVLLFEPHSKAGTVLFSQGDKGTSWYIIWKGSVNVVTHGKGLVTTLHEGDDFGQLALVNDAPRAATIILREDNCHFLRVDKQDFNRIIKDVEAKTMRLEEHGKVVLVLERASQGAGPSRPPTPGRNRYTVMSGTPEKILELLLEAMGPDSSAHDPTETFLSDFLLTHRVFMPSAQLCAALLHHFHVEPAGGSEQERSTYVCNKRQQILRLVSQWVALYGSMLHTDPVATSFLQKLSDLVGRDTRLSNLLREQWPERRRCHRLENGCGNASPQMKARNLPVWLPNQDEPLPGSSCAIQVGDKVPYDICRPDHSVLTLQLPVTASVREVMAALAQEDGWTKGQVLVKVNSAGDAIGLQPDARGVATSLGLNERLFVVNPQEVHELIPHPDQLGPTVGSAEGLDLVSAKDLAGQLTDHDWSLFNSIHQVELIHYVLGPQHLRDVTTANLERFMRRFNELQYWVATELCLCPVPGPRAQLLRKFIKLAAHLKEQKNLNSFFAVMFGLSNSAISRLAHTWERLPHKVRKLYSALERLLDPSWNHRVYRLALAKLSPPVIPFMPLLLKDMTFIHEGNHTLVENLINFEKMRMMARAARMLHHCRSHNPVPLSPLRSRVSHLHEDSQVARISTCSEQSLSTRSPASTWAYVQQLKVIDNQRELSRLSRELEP
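EPAC1 100 nM, Rap1B–BODIPY-GDP 250 nM, unlabeled GDP 50 uM; compound titration; 5 min RT; kinetic read ex480/em540 at 5-min intervals ×30 min; data normalized to 6.5 mM cAMP agonist control.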
ERG Ets-DNA blk: qHTS for Small Molecule Inhibitors of the ERG Ets/DNA interaction; 0.028% of 370,000 active; fluorescence polarization, His-ERG Ets domain / labelled DNA; AID 624246, 2012; Potency, µM (doses to about 76.9 µM), inactives show at the top dose FP activity, negative = inhibition, usual class: inhibitors; Transcriptional regulator ERG (Homo sapiens), P11308; active means well fitted inhibition curve with a large enough effect in the polarisation, with a control signal flat; inconclusive means small, poorly fitted or top-dose-only effect, or effect the other way, or a change in a side signal; inactive means no such curve, though single readings can be large or run the other way; the % refers to the polarisation;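 further: polarization taken with two DNA probes labelled with fluorescein and Texas red; % of control where 0% means no effect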
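His-tagged ERG Ets domain (1 uM in the protein solution; 300mM KCl, 50mM Tris-HCl, 1mM EDTA, 1mM DTT, pH 7.5) received compound, then a probe mix of 5 nM fluorescein-DNA and 100nM Texas-615-DNA. Fluorescence polarization was read for both dyes.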
RGS4 inh: Inhibitors of Regulator of G Protein Signaling (RGS) 4: qHTS; Transcreener GDP fluorescence polarization, RGS4-accelerated GTP hydrolysis; Potency, µM (series often up to 114 µM), inactives show top-dose activity change, negative = inhibition, hits mostly inhibitors; Regulator of G-protein signaling 4 (Homo sapiens), P49798; AID 504845, 2011; 0.039% of 390,000 active; further: on the % scale 0 is the no-effect control and ±100 the full control effect; nearly all actives have a fitted effect of over 75% in size
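MLSMR compounds (23 nl, pin-transferred) preincubated 10 min at room temperature with a 500nM (2x) first reagent, then RGS4 at 900nM (2x) plus Transcreener GDP mix added; fluorescence polarization (620/688 nm) read before and after 90 min at 30 °C.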
EPAC2 antagonist: qHTS for Antagonist of cAMP-regulated guanine nucleotide exchange factor 2 (EPAC2): primary screen; Rap guanine nucleotide exchange factor 4 (Homo sapiens), Q8WZA2; EPAC2 GEF exchange of Rap1B-BODIPY-GDP, fluorescence; Potency, µM (doses to about 114 µM), inactives show top-dose activity, negative = inhibition, hits mostly inhibitors; 0.18% of 360,000 active; AID 720708, 2013; further: on the % scale 0 is the no-effect control and ±100 the full control effect; nearly all actives have a fitted effect of over 45% in size
EPAC1 antag: qHTS for Antagonist of cAMP-regulated guanine nucleotide exchange factor 3 (EPAC1): primary screen; AID 720709, 2013; Rap guanine nucleotide exchange factor 3 (Homo sapiens), O95398; 0.14% of 360,000 active; EPAC1 GEF assay, Rap1b-BODIPY-GDP exchange fluorescence; Potency, µM (top dose mostly 115 µM), inactives show top-dose activity change, negative = inhibition, usual class: inhibitors;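 further: plate controls were vehicle for no effect and positive control for full effect; nearly all actives have a fitted effect of over 50% in size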
EPAC2 agonist: qHTS for Agonist of cAMP-regulated guanine nucleotide exchange factor 4 (EPAC2): primary screen | AID 720711, 2013 | 0.079% of 360,000 active | Rap guanine nucleotide exchange factor 4 (Homo sapiens), Q8WZA2 | EPAC2 activation, biochemical qHTS; response scale: 100% = 6.5 mM cAMP response | Potency, µM (series often up to 154 µM), for the others: top-dose activation, most hits filed as activators; further: nearly all actives have a fitted effect of over 50% in size
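Each well held 100 nM EPAC2, 250 nM RAP1B-BODIPY-GDP and 50 uM GDP. Fluorescence, read at 5-min intervals to 30 min, was referenced to a 6.5 mM cAMP positive control.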
Starred values were filed as active, the others as inactive; [ ] = remark or other dose. An excerpt weighted towards active compounds, which were near 0.4% of everything screened. Unless noted, the call rests on the fitted dose curve; in most records, active means well fitted curve in the direction sought with a large enough effect; inconclusive means small, poorly fitted or top-dose-only effect, or another doubt; inactive means no such curve, though single readings can be large; an effect the other way counts as inactive or inconclusive. Potency means the concentration at half of the fitted maximal effect.

Oc1ccc(NCc2ccccc2OCc2ccccc2Cl)cc1 was read as ERG Ets-DNA blk inconclusive and RGS4 inh -39%.
For COCOCCn1cc(CN2CCS(=O)(=O)N(Cc3ccc(-c4ccc(F)cc4)cc3)C(CC(C)C)C2=O)nn1 (stereo not given) the results were EPAC1 ag -19%, EPAC2 antagonist 13µM*, EPAC1 antag -17% and EPAC2 agonist 1%.
For Cc1cc2cc(CNS(=O)(=O)c3ccccc3)ccc2n1C the results were EPAC1 ag -2%, ERG Ets-DNA blk 11µM*, RGS4 inh -15%, EPAC2 antagonist 8%, EPAC1 antag 18% and EPAC2 agonist 2%.
`CC(C)CNc1ncnc2oc(-c3ccco3)c(-c3ccco3)c12` gave RGS4 inh -39%.
C/C(=N\NS(=O)(=O)c1ccccc1)c1cc(Cl)cc(Cl)c1O was read as EPAC1 ag -11%, ERG Ets-DNA blk 5%, RGS4 inh 6%, EPAC2 antagonist inconclusive, EPAC1 antag 18µM* and EPAC2 agonist 4%.
Screening O/C=c1\ccc2cccc3nc(C(F)(F)F)nc1c23 returned EPAC1 ag 89µM*, ERG Ets-DNA blk 25%, RGS4 inh inconclusive, EPAC2 antagonist 82%, EPAC1 antag 18% and EPAC2 agonist inconclusive.
For N#C/C(=C\c1coc2ccccc2c1=O)C(N)=S the results were EPAC1 ag -2%, ERG Ets-DNA blk 44%, RGS4 inh inconclusive, EPAC2 antagonist 17%, EPAC1 antag -1% and EPAC2 agonist 5%.
Screening O=C(/C=C/c1ccc([N+](=O)[O-])cc1)c1ccco1 returned EPAC1 ag -1%, ERG Ets-DNA blk -17%, RGS4 inh -25%, EPAC2 antagonist 6%, EPAC1 antag -4% and EPAC2 agonist 16%.
For COc1cc(CNn2cnnc2)ccc1OCC(=O)NC(C)(C)C the results were EPAC1 ag 3%, ERG Ets-DNA blk -2%, RGS4 inh 6%, EPAC2 antagonist 2%, EPAC1 antag -5% and EPAC2 agonist 10µM*.
Cc1cc(O)c(C(=O)/C=C/c2cccc([N+](=O)[O-])c2)c(=O)o1 was read as EPAC1 ag -6%, ERG Ets-DNA blk 12%, RGS4 inh -14%, EPAC2 antagonist -4%, EPAC1 antag 56µM* and EPAC2 agonist 6%.
COc1cc(-c2c(CCO)sc3ccccc23)cc(OC)c1OC was read as EPAC1 ag 0%, EPAC2 antagonist 47µM*, EPAC1 antag -4% and EPAC2 agonist 7%.
`COc1ccccc1Oc1ncnc2c1oc1ccccc12` gave EPAC1 ag 16%, ERG Ets-DNA blk -17%, RGS4 inh 4%, EPAC2 antagonist 79µM*, EPAC1 antag -19% and EPAC2 agonist 12%.
Screening O=C(Nc1cccc2cccnc12)c1c(Cl)cc(Cl)cc1Cl returned RGS4 inh -10%.
`CCCN1CNc2c(c(=O)[nH]c(=S)n2CCc2ccc(OC)cc2)C1` gave RGS4 inh -14%.
COc1cc(-c2c(-c3ccsc3)sc3ccccc23)cc(OC)c1OC was read as EPAC1 ag 21%, ERG Ets-DNA blk 8%, RGS4 inh 5%, EPAC2 antagonist inconclusive, EPAC1 antag 8% and EPAC2 agonist 6%.
`Cc1ccc(Oc2ccc(S(=O)(=O)Nc3ccc(C(=O)O)cc3)cc2)cc1` gave EPAC1 ag -19%, ERG Ets-DNA blk 7%, RGS4 inh -8%, EPAC2 antagonist -14%, EPAC1 antag 10% and EPAC2 agonist -1%.
For O=C(COc1ccc(Cl)cc1)Nc1c(-c2cccs2)nc2ccccn12 the results were EPAC1 ag -6%, ERG Ets-DNA blk 8%, RGS4 inh inconclusive, EPAC2 antagonist 3%, EPAC1 antag -3% and EPAC2 agonist 1%.
Cc1ccc(/C=C2\SC(=S)N(NS(=O)(=O)c3ccc(C)cc3)C2=O)cc1 was read as EPAC1 ag 11%, ERG Ets-DNA blk 1%, RGS4 inh -18%, EPAC2 antagonist 45µM*, EPAC1 antag inconclusive and EPAC2 agonist -3%.
For CC1Cc2cc(S(=O)(=O)NCc3ccc(F)cc3)ccc2N1C(=O)C1CCC1 (stereo not given) the results were ERG Ets-DNA blk 2% and RGS4 inh -7%.
`O=C(O)c1ccc(C[n+]2c(-c3ccccc3)csc2Nc2ccccc2)cc1` gave EPAC1 ag -8%, RGS4 inh 17%, EPAC2 antagonist -4%, EPAC1 antag 4% and EPAC2 agonist -10%.
`Nc1c(Cl)ncnc1N/N=C/c1ccc(O)cc1` gave EPAC1 ag -4%, ERG Ets-DNA blk 4%, RGS4 inh 16%, EPAC2 antagonist 28µM*, EPAC1 antag inconclusive and EPAC2 agonist 3%.
For CCC(=O)NC(c1ccc(C)cc1)c1ccc2cccnc2c1O (stereo not given) the results were EPAC1 ag -6%, ERG Ets-DNA blk -4%, RGS4 inh -52%, EPAC2 antagonist 16µM*, EPAC1 antag -25% and EPAC2 agonist -1%.
Cc1ccc2nc(SCC(=O)c3c(N)n(C4CC4)c(=O)[nH]c3=O)[nH]c2c1 was read as EPAC1 ag -9%, ERG Ets-DNA blk -5%, RGS4 inh -7%, EPAC2 antagonist 71µM*, EPAC1 antag -9% and EPAC2 agonist 27%.
`CC(C)C(=O)N1c2nc(-c3ccco3)nn2C2(CCCCC2)[C@@H]2CCCC[C@@H]21` gave ERG Ets-DNA blk -1% and RGS4 inh -10%.
Screening COc1ccc(NS(=O)(=O)c2ccc(O)c(NC(=O)c3cc4c(C)nn(-c5ccc(F)cc5)c4s3)c2)cc1 returned EPAC1 ag -17%, ERG Ets-DNA blk 2%, RGS4 inh -33%, EPAC2 antagonist -4%, EPAC1 antag 50µM* and EPAC2 agonist -8%.
